Drawing on PubChem BioAssay, this text covers composite z-score and z-score for seven molecules.

Active and inactive are the calls of the source.

Assay [1] has as its system Wnt5a (protein binding on small-molecule microarray). Kind of assay: small molecules binding Wnt5a protein – biophysical, small-molecule microarray, 635/667 nm fluorescence, primary screen (AID 1142).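 Note: fluorescence read at 667 nm with signal to noise per printed feature.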 To be noted: 635 nm fluorescence, higher = more signal.
Assay [2] can be described thus: ATP-based viability of Huh7 replicon cells – cell-based, CellTiter-Glo luminescence, basal, 48 h, cytotoxicity control for HCV replication inhibitor project, primary screen (AID 1143).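 Note: Huh7 hepatoma cells carrying a hepatitis C replication reporter with no stimulus; test concentration not given here.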 As to conditions: higher = more signal, called active from +8 up or from −8 down. (In general: Replicon systems follow genome replication, usually without infectious particles.)
A short description of assay [3]: basal CRE-LacZ reporter activity in PC12 – cell-based, unstimulated, primary screen (AID 1145). As to conditions: no forskolin, luminescence, 4.5 h, higher = more signal, called active from +8 up or from −8 down.
A short description of assay [4]: forskolin-driven CRE-LacZ activity in PC12 – cell-based, CRE-LacZ reporter, forskolin-stimulated, primary screen (AID 1146).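 Note: PC12 cells with 6xCRE LacZ reporter stimulated by forskolin 10 µM; beta-galactosidase reporter signal reflecting CREB driven transcription.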 As to conditions: luminescence, 4.5 h, higher = more signal, called active from +8 up or from −8 down.
Assay [5] deals with Streptavidin (Streptomyces avidinii) (UniProt P22629). Kind of assay: compounds binding control protein streptavidin – biophysical, small-molecule microarray, 635/667 nm fluorescence, artefact control for SMM compound annotation, primary screen (AID 1147).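 Note: signal reflects streptavidin binding to arrayed compounds as a control protein.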 As to conditions: higher = more signal.
Sequence of Streptavidin (Streptomyces avidinii) (P22629 whole entry, looked up): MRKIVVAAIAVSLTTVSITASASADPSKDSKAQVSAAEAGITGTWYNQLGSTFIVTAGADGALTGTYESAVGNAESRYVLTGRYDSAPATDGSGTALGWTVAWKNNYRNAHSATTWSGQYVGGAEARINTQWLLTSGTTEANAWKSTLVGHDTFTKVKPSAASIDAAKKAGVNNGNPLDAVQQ
Assay [6] in a line: probe aInhba binding on compound microarray – biochemical, small-molecule microarray, 635/667 nm fluorescence, primary screen (AID 1148).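 Note: score merges 667nm spot fluorescence with signal-to-noise for antibody binding to printed compounds.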 To be noted: higher = more signal.
Assay [7] deals with Torsin-1A (Homo sapiens) (UniProt O14656). Nature of the assay: TOR1A wild-type binding on microarray – cell lysate, small-molecule microarray, lysate, 635/667 nm, primary screen (AID 1149). As to conditions: COS7 hTOR1A-WT lysate, 635 nm fluorescence, higher = more signal.
Sequence of Torsin-1A (Homo sapiens) (O14656 whole entry, looked up): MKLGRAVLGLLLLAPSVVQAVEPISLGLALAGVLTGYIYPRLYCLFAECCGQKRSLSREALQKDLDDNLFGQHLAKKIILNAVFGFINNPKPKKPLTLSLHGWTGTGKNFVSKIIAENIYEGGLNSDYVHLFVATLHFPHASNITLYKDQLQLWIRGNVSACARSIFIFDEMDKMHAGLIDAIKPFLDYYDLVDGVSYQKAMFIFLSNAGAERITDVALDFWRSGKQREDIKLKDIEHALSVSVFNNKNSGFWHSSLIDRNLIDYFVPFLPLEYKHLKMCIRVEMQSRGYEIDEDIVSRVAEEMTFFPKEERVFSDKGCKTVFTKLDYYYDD
For assay [8] the target is unchanged. Nature of the assay: torsin A mutant lysate binding on microarrays – cell lysate, small-molecule microarray, COS7 lysate, 635/667 nm fluorescence, primary screen (AID 1150).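 Note: score pools 667 nm emission and signal to noise measuring lysate protein binding.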 As to conditions: COS7 hTOR1A mutant lysate, 635 nm fluorescence, higher = more signal.
The test system of assay [9] is Sonic hedgehog protein (Shh). Kind of assay: Sonic hedgehog microarray binding compounds – biochemical, small-molecule microarray, 635/667 nm fluorescence, primary screen (AID 1151).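 Note: Shh protein binding to compounds spotted on small-molecule microarray slides; score combines spot fluorescence intensity with signal-to-noise across triplicate slides.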 As to conditions: 635 nm fluorescence, higher = more signal.
A short description of assay [10]: optical density shifts of acrAB sulA E. coli – strain DRC41, OD650, 48 h, E. coli filamentation inducer project, primary screen (AID 1152).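 Note: E. coli MC1000 strain DRC41 lacking acrAB efflux pump and sulA.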 To be noted: higher = more signal, called active from +8 up or from −8 down.
A short description of assay [11]: probe aLefty1 binding on compound microarray – biochemical, small-molecule microarray, 635/667 nm fluorescence, primary screen (AID 1153).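 Note: score merges spot fluorescence with signal-to-noise ratio from the scanned slide images.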 As to conditions: higher = more signal.
Assay [12] in a line: plasmodial surface anion channel blockers, osmotic lysis – cell-based, P. falciparum Indochina, OD700, 1 h, primary screen (AID 1154). To be noted: P. falciparum Indochina infected RBC osmotic lysis, higher = more signal, called active from +8 up or from −8 down.
The nature of assay [13]: plasmodial surface anion channel blockers, osmotic lysis – cell-based, P. falciparum Indochina, OD700, 2 h, primary screen (AID 1155).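 Note: lysis reports solute entry through the parasite surface anion channel PSAC.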 To be noted: P. falciparum Indochina infected erythrocytes, higher = more signal, called active from +8 up or from −8 down.
The nature of assay [14]: changes in parasitized red cell lysis, either direction – P. falciparum Indochina, OD700, 3 h, PSAC antagonist project, primary screen (AID 1156). To be noted: P. falciparum-infected erythrocytes, osmotic lysis, higher = more signal, called active from +8 up or from −8 down.
Assay [15] in a line: plasmodial surface anion channel blockers, osmotic lysis – cell-based, P. falciparum Indochina, OD700, 18 h, primary screen (AID 1157). To be noted: P. falciparum Indochina infected erythrocytes, osmotic lysis OD700, 18 h; higher = more signal, called active from +8 up or from −8 down.
Assay [16] is described as follows: S6 kinase pathway phospho-S6 level changes – cell-based, A549, cytoblot, luminescence, serum-stimulated, primary screen (AID 1158).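 Note: serum-stimulated A549 lung adenocarcinoma cells; signal is phosphorylated S6 detected by cytoblot immunostaining with HRP secondary.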 To be noted: 5 h, higher = more signal.
The target of assay [17] is NADPH oxidase 2 (Homo sapiens) (UniProt P04839). Nature of the assay: compounds shifting NOX2 Amplex Red fluorescence – cell-based, HEK293-NOX2, PMA-stimulated, NOX inhibitor project, primary screen (AID 1159). Note: test concentration not given here. As to conditions: 45 min, higher = more signal, called active from +8 up or from −8 down.
Sequence of NADPH oxidase 2 (Homo sapiens) (P04839 whole entry, looked up): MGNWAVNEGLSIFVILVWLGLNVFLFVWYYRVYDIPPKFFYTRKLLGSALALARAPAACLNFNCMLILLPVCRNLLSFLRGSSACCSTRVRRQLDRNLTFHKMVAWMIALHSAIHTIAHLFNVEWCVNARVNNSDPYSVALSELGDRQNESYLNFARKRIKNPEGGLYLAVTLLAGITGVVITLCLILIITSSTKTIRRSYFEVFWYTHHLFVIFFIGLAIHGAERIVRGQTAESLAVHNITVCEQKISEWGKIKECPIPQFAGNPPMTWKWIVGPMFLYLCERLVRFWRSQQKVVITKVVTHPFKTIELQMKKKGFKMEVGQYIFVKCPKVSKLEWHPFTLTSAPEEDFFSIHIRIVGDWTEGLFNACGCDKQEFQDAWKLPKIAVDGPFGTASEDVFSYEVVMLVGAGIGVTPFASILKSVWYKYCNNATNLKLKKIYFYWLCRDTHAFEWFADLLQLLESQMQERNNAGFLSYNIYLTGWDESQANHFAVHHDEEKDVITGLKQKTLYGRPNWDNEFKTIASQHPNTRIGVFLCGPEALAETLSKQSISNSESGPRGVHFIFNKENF
For assay [18], the target named is NADPH oxidase 4 (Homo sapiens) (UniProt Q9NPH5). Kind of assay: compounds shifting NOX4 Amplex Red fluorescence – cell-based, HEK293-NOX4, tetracycline-induced, NOX inhibitor project, primary screen (AID 1160). To be noted: HEK293-NOX4, Amplex Red H2O2 fluorescence, 45 min; higher = more signal, called active from +8 up or from −8 down.
Sequence of NADPH oxidase 4 (Homo sapiens) (Q9NPH5 whole entry, looked up): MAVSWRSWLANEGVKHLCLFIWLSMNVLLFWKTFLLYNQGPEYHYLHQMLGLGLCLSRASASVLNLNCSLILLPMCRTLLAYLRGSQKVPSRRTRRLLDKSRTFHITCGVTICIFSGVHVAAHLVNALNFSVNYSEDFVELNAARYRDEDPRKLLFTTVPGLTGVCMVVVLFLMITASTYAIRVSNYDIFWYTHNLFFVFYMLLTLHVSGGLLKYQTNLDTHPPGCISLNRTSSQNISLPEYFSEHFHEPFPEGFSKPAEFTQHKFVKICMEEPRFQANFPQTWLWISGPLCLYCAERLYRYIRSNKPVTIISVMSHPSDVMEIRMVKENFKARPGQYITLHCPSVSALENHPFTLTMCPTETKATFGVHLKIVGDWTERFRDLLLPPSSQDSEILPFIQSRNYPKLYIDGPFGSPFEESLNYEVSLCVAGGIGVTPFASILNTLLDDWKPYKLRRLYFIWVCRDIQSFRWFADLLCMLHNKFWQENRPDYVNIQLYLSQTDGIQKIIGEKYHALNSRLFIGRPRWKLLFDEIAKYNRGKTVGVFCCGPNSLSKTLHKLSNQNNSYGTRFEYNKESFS
Assay [19] has as its target NADPH oxidase 5 (Homo sapiens) (UniProt Q96PH1). Kind of assay: compounds shifting NOX5 Amplex Red fluorescence – cell-based, HEK293-NOX5, NOX inhibitor project, primary screen (AID 1161). As to conditions: HEK293-NOX5, ionomycin, 45 min, higher = more signal.
The nature of assay [20]: compound effects on lung adenocarcinoma cell viability – A549, calcein-AM fluorescence, 48 h, basal, profiling panel (AID 1162). Note: test concentration not given here. As to conditions: higher = more signal.

Sequence of NADPH oxidase 5 (Homo sapiens) (Q96PH1 whole entry, looked up): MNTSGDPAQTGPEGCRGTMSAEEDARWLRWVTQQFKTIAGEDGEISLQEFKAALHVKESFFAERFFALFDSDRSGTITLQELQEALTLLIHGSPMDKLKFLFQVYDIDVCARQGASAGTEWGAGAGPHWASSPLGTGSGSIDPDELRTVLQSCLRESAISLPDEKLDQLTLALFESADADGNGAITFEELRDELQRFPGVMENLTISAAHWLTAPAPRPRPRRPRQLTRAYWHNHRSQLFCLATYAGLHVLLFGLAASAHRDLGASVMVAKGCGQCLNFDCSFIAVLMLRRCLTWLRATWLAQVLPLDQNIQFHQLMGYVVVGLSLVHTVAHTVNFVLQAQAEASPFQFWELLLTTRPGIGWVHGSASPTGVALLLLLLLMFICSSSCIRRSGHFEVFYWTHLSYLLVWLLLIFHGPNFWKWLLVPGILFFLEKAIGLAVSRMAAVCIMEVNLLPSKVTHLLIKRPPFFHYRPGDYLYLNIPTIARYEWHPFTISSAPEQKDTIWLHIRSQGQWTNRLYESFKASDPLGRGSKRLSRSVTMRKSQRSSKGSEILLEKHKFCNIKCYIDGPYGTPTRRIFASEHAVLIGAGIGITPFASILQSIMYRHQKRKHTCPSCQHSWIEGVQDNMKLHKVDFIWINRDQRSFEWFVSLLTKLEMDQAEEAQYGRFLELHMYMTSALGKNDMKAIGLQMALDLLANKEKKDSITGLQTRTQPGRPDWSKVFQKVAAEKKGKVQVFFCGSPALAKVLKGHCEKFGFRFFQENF

On to `CCOC(=O)C[C@H]1[C@H](OC(=O)c2ccc(C(=O)c3ccccc3)cc2)[C@@H](NC(=O)Cc2ccc(OC)cc2)c2cc(OCCCO)ccc2N1C(=O)Cc1ccc(OC)cc1`, for which the composite z-score in assay [1] is 0.296; in assay [5], 0.598; in assay [6] it was -0.122; with Torsin-1A (Homo sapiens) [7], 0.226; with Torsin-1A (Homo sapiens) [8] it was 0.413; in assay [9] it was 0.697. Besides, the composite z-score in [11] amounted to 0.357. Further, the z-score is -0.69 (inactive) in assay [2]; 2.14 (inactive) in assay [3]; -0.899 (inactive) in [4]; 1.89 (inactive) in assay [10]; 4.37 (inactive) in [12]; -0.625 (inactive) in assay [13]. Further, the z-score is 0.0901 (inactive) in [14]; -1.14 (inactive) in assay [15]; 1 in assay [16]; 0.676 (inactive) in assay [17]; 0.79 (inactive) in assay [18]; 1.52 in [19]. In assay [20], the z-score was 2.13.
Regarding `C[C@@H](OCc1ccccc1)C1NC(=O)[C@@]23C(=O)N[C@@H](Cc4ccccc4)C2[C@H](C)[C@@]2(C)O[C@H]2C3/C=C/C/C=C\CNC(=O)[C@@H]2CCCN2C1=O` (stereo not given in full), the composite z-score was -0.13 in [1]; -0.9 in [5]; -0.192 in assay [6]; -0.0343 with Torsin-1A (Homo sapiens) [7]; 1.12 in the assay with Torsin-1A (Homo sapiens) [8]; 0.558 in assay [9]. The composite z-score in [11] is -0.239. Moreover, the z-score is -0.866 (inactive) in assay [2]; 2.13 (inactive) in [3]; -1.55 (inactive) in [4]; 2.21 (inactive) in assay [10]; 1.49 (inactive) in [12]; 0.0899 (inactive) in assay [13]. Besides, the z-score is 0.933 (inactive) in assay [14]; 0.231 (inactive) in assay [15]; 0.663 in [16]; -0.0597 (inactive) in [17]; 0.397 (inactive) in [18]; -0.915 in [19]. Moreover, in assay [20], the z-score was 0.791.
`C=CCNC(=O)[C@@H]1[C@H]2C(=O)O[C@H](c3ccccc3)[C@H](c3ccccc3)N2[C@H](c2ccc(O)cc2)[C@@]12C(=O)Nc1ccc(C#Cc3ccc(OC)cc3)cc12`: the composite z-score was determined as 0.212 in assay [1]; 1.16 in assay [5]; 0.0228 in [6]; 0.248 with Torsin-1A (Homo sapiens) [7]; 0.286 with Torsin-1A (Homo sapiens) [8]; 0.551 in [9]. In addition, the composite z-score in assay [11] was 0.159. The z-score in assay [2] is -4.8 (inactive); in assay [3] it was -0.0784 (inactive); in assay [4], -1.25 (inactive); in assay [10], 2.73 (inactive); in assay [12], 1.27 (inactive); in assay [13], -0.224 (inactive). In addition, the z-score is 0.375 (inactive) in assay [14]; -0.957 (inactive) in [15]; 0.98 in assay [16]; 1.35 (inactive) in [17]; 1.23 (inactive) in assay [18]; 0.0881 in assay [19]. The z-score in assay [20] is -0.629.
Take `COCCOC(=O)N1C(=O)[C@@]2(c3cc(C#CC4(O)CCCCCC4)ccc31)[C@H](C(=O)NC[C@H](O)c1ccccc1)[C@H]1C(=O)O[C@H](c3ccccc3)[C@H](c3ccccc3)N1[C@@H]2c1ccccc1OCCO`: the composite z-score in assay [1] turned out to be 0.393; in assay [5], 0.637; in assay [6] it was 0.0393; in the assay with Torsin-1A (Homo sapiens) [7] it was 0.821; in the assay with Torsin-1A (Homo sapiens) [8], 0.709; in [9], 1.9. In assay [11], this molecule yielded a composite z-score of 0.223. Moreover, the z-score in [2] was -5.32 (inactive); in [3], -0.203 (inactive); in assay [4] it was -0.464 (inactive); in assay [10], 1.5 (inactive); in assay [12] it was 2.13 (inactive); in [13], 1.55 (inactive). Also, the z-score was -0.535 (inactive) in [14]; 0.922 (inactive) in assay [15]; 0.632 in [16]; 1.82 (inactive) in [17]; -0.729 (inactive) in assay [18]; 0.85 in assay [19]. Also, in [20], the z-score is 0.463.
In the case of `CCOC(=O)C[C@H]1[C@H](OC(=O)Cc2ccc3c(c2)OCO3)[C@@H](NC(=O)c2ccc3ccccc3c2)c2cc(OCCCO)ccc2N1C(=O)c1ccc2ccccc2n1`, the composite z-score was 0.0364 in [1]; 0.398 in assay [5]; 0.219 in assay [6]; 0.0253 in the assay with Torsin-1A (Homo sapiens) [7]; 0.107 with Torsin-1A (Homo sapiens) [8]; 0.555 in assay [9]. In addition, the composite z-score in assay [11] is 0.169. In addition, the z-score was -2.81 (inactive) in assay [2]; 7.41 (inactive) in assay [3]; -1.37 (inactive) in assay [4]; 0.869 (inactive) in [10]; 11.8 (active) in [12]; 1.44 (inactive) in assay [13]. Also, the z-score in [14] was -0.859 (inactive); in assay [15] it was 0.0679 (inactive); in assay [16], 1.49; in assay [17] it was 0.0194 (inactive); in assay [18], -0.0398 (inactive); in assay [19], -3.84. Further, the z-score in [20] is 3.85.
Consider `O=C1N(CCS(=O)(=O)c2ccccc2)Cc2ccccc2[C@@H]2OC(c3ccc(OCCCO)cc3)=N[C@]12Cc1ccccc1`, for which the composite z-score in assay [1] was 1.14; in [5], 1.66; in assay [6], 0.243; with Torsin-1A (Homo sapiens) [7], 0.612; in the assay with Torsin-1A (Homo sapiens) [8], 0.29; in assay [9], 1.96. In assay [11], this molecule displayed a composite z-score of 0.327. Further, the z-score in assay [2] was -3.69 (inactive); in [3] it was 0.927 (inactive); in [4], -1.09 (inactive); in [10], 0.218 (inactive); in assay [12], 27.7 (active); in [13], 18.5 (active). For the same molecule, the z-score in assay [14] is 3.32 (inactive); in assay [15], 2.53 (inactive); in assay [16], 0.503; in assay [17] it was -3.23 (inactive); in [18], -0.195 (inactive); in assay [19], 1.01. In addition, the z-score in assay [20] was -1.08.
With `COC(=O)C1=CC(c2ccc(CO)cc2)=CC(C2CC2)N(C)C=C1C(=O)OC` (stereo not given), the composite z-score is 0.138 in [1]; 0.226 in assay [5]; 0.203 in assay [6]; -0.017 with Torsin-1A (Homo sapiens) [7]; 1.04 with Torsin-1A (Homo sapiens) [8]; -0.154 in assay [9]. The composite z-score in assay [11] worked out at 0.223. The z-score in [2] is -3.85 (inactive); in [3], -0.195 (inactive); in [4], -1.75 (inactive); in assay [10], 2.75 (inactive); in assay [12], 7.02 (inactive); in assay [13], 0.548 (inactive). Also, the z-score is -2.7 (inactive) in [14]; -0.382 (inactive) in assay [15]; 3.99 in assay [16]; -1.7 (inactive) in assay [17]; -0.0178 (inactive) in [18]; -1.69 in assay [19]. Moreover, in assay [20], the z-score is 0.981.
